Inconclusive results are not listed. Active and inactive are the calls of the source. Rule for the calls: active = hit-call score of the fitted dose curve at least 0.9, where 1 is the maximum; inconclusive = response in the unintended direction; inactive = score below 0.9.

The assay in a line: STM_H9_OrnCyssISnorm_ratio: Stemina devTOX quickPredict H9 human embryonic stem cell (hESC)-based Assay for Ornithine (ORN):Cystine (CYSS) Ratio (AID 2283714). How it is done:
STM_H9_secretome utilizes undifferentiated H9 cells to measure relative changes in two metabolites, ornithine (ORN) and cystine (CYSS) in the secretome, targeting a critical drop in the ORN/CYSS ratio as a biomarker for developmental toxicity.STM_H9_OrnCyssISnorm_ratio is one of 10 components calculated in the STM_H9_secretome assay. It is the ratio value of OrnISnorm_perc to CyssISnorm_perc.Data from the assay component STM_H9_OrnCyssISnorm_ratio was analyzed at the assay endpoint STM_H9_OrnCyssISnorm_ratio in the positive analysis fitting direction relative to DMSO as the negative control and baseline of activity. Using a type of binding reporter, gain or loss-of-signal activity can be used to understand relative metabolite change.
H9 hESCs maintained in a pluripotent state were exposed to test compound for 72h with chemical replenishment with media replacement every 24h. Cell-conditioned media from the final 24-h treatment period was collected for analysis of the targeted biomarker, and cell viability of the corresponding cell layer was assessed. The chemical library was tested in blinded fashion. Each test plate included 1uM Methotrexate (MTX; Selleck Chemicals, Houston, Texas) as a positive reference, 5 nM MTX as a negative reference, 0.1% DMSO as the neutral (vehicle) control, and sample-level media blanks.H9 cell-conditioned media from the final 24-h treatment period was collected for analysis of the targeted biomarker and cell viability was measured from the corresponding cell layer. Cell viability was measured using the CellTiter-Fluor assay (Promega, Madison, Wisconsin) based on proteolytic cleavage of a substrate to fluorescent signal proportional to the number of living cells. The cell viability Relative Fluorescence Unit (RFU) was background corrected and normalized to mean RFU of the neutral control (0.1% DMSO). The collected H9-cell-conditioned media samples were processed for targeted biomarker analysis as described (Palmer et al., 2013). Briefly, spent media samples were deproteinized (40% acetonitrile) and processed for UPLC-HRMS. Data acquisition was performed using 4 separate UPLC-HRMS systems, consisting of an Agilent 1290 Infinity LC system (Agilent Technologies) interfaced with an Agilent high-resolution mass spectrometer (models G6520A, G6520B, G6530A, and G6224A). A Waters Acquity UPLC BEH Amide column (2.1mm x 50mm, 1.7lm particle size; Waters, Milford, Massachusetts) maintained at 40C was applied for separation of metabolites using a 6.5min solvent gradient with 0.1% formic acid in water and 0.1% formic acid in acetonitrile (1.0ml/min flow rate). Data were acquired using MassHunter Acquisition software (version B 04.00, Agilent Technologies). The extracted ion chromatogram (EIC) areas for ORN, CYSS, and their respective spike-in C13-standards were determined using the Agilent MassHunter Quantitative Analysis software, version B.05.00 or newer (Agilent Technologies), and data were normalized as described in Palmer et al. (2017).
As usually defined, the AC50 is the concentration giving half of the maximal activity seen. Consider `CCOc1nc(C(Cl)(Cl)Cl)ns1`, for which the AC50 was 9.92 µM (active).

For `N#Cc1c[nH]cc1-c1cccc2c1OC(F)(F)O2`, the AC50 was 32.8 µM (active).

Take `COCc1cnc(C2=NC(C)(C(C)C)C(=O)N2)c(C(=O)O)c1` (configuration not stated): the outcome was inactive.

Regarding `CO/N=C(/C1=NOCCO1)c1ccccc1Oc1ncnc(Oc2ccccc2Cl)c1F`, the AC50 is 18.2 µM (active).

Take `CC(C)(C)C(=O)C(Oc1ccc(Cl)cc1)n1cncn1` (configuration not stated): the AC50 is 71.8 µM (active).

Regarding `CC1(C)CON(Cc2ccccc2Cl)C1=O`, the concentration at half-maximal activity (AC50) is 68.8 µM (active).

For the compound `O=C(Nc1ccccc1-c1ccc(Cl)cc1)c1cccnc1Cl`, the AC50 was 72.1 µM (active).

`Cn1c(-c2ccccc2)cc(-c2ccccc2)[n+]1C`: the AC50 was 20 µM (active).

Turning to `CCNC(=O)NC(=O)C(C#N)=NOC`, the AC50 is 77 µM (active).

`CNC(=O)Oc1cccc2ccccc12`: the AC50 was 2.71 µM (active).

Consider `CCN(CC)C(=O)C(C)Oc1cccc2ccccc12` (configuration not stated), for which the concentration at half-maximal activity (AC50) is 6.66 µM (active).

In the case of `CC(C)Nc1nc(Cl)nc(NC(C)C)n1`, the half-maximal activity concentration (AC50) was 5.16 µM (active).

Consider `CCCCC(C#N)(Cn1cncn1)c1ccc(Cl)cc1` (configuration not stated), for which the AC50 is 77.9 µM (active).

For the compound `COc1ccc(-c2ccccc2)cc1NNC(=O)OC(C)C`, the AC50 is 36.1 µM (active).

`CC1(C)C(C=C(Cl)Cl)C1C(=O)OC(C#N)c1cccc(Oc2ccccc2)c1` (configuration not stated): the result was inactive.

Take `CCCCC(O)(Cn1cncn1)c1ccc(Cl)cc1Cl` (configuration not stated): the half-maximal activity concentration (AC50) was 76.5 µM (active).

Regarding `CCOP(=S)(OCC)Oc1nc(Cl)n(C(C)C)n1`, the AC50 was 54.9 µM (active).

Take `CS(=O)(=O)c1ccc(C(=O)C2C(=O)CCCC2=O)c([N+](=O)[O-])c1`: the outcome was inactive.

For `CC1(C)CCC(=Cc2ccc(Cl)cc2)C1(O)Cn1cncn1` (configuration not stated), the AC50 is 35 µM (active).

Consider `N#CN=C1SCCN1Cc1ccc(Cl)nc1`, for which the outcome was inactive.

Turning to `CCCN(CC)CC1COC2(CCC(C(C)(C)C)CC2)O1` (configuration not stated), the half-maximal activity concentration (AC50) was 1.3 µM (active).

On to `CCNP(=S)(OC)O/C(C)=C/C(=O)OC(C)C` (configuration not stated), for which the half-maximal activity concentration (AC50) was 72.6 µM (active).

Source of the values: PubChem BioAssay (EPA / NIEHS).
